PubChem BioAssay (Tox21)
Results filed as inconclusive are left out. Values without a mark were called inactive. The source made the active and inactive calls. The call rests on the fitted dose curve; in most records, active means well fitted cell-killing curve with a large enough effect in the repeat runs; inconclusive means weak or mixed curves, or effect the other way; inactive means no such curve, though single readings can be large or run the other way.

Experiment: qHTS assay to identify small molecule agonists of the estrogen receptor alpha (ER-alpha) signaling pathway in the presence of an antagonist - cell viability counter screen (AID 1259386);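 further: cells exposed to compounds for 22 h at 37 °C before the viability read; nearly all actives have a fitted effect of over 30% in size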
Conditions: VM7Luc4E2 viability, CellTiter-Fluor fluorescence, 22 h; series mostly up to 92.4 µM; activity change, negative = cytotoxicity: at the top concentration
Description: National Center for Advancing Translational Sciences [NCATS]
NIH Chemical Genomics Center [NCGC]
U.S. Environmental Protection Agency [EPA]
National Institutes of Environmental Health Sciences [NIEHS]
National Toxicology Program [NTP]
U.S. Food and Drug Administration [FDA]
Estrogen receptor (ER), a member of nuclear hormone receptor plays an important role in development, metabolic homeostasis and reproduction. Two subtypes of ER, ER-alpha and ER-beta, have similar expression patterns with some uniqueness in both types. Endocrine disrupting chemicals (EDCs) and their interactions with steroid hormone receptors like ER causes disruption of normal endocrine function. Therefore, it is important to understand the effect of environmental chemicals in ER signaling pathway. For identifying ER agonists, VM7Luc4E2 cell line has been used in the current assay.
VM7Luc4E2 cell line (provided by Denison MS, University of California) endogenously expresses full-length ER-alpha and is stably transfected with a plasmid containing four estrogen responsive elements (ERE) upstream of a luciferase reporter gene. This current screening for measuring luciferase reporter gene activity using VM7Luc4E2 cells against Tox21 10K library collection is a confirmation study on agonist mode screening in presence of ER-antagonist (ICI-182,780) at 10.0nM final concentration. The cytotoxicity of the compounds was tested in parallel by measuring the cell viability using CellTiter-Fluor assay system (Promega, Madison, WI) in the same wells.
Tox21 Assay Protocol Summary:
VM7Luc4E2 cells were cultured in phenol red free assay medium containing 10% charcoal stripped FBS for 5 days prior to the assay. The cells were dispensed at 4,000 cells in 4uL of assay medium per well into white wall/solid-bottom 1536-well plates (Corning Life Sciences, Corning, NY) using a Multidrop Combi (Thermo Fisher Scientific Inc., Waltham, MA) dispenser. After the assay plates were incubated at 37C and 5% CO2 for 24hr, 1uL of 10.0nM (final concentration) ICI-182,780 or assay buffer was added using two separate tips of Flying Reagent Dispenser (FRD, Aurora Discovery, San Diego, CA). Then 23nL of compounds dissolved in DMSO at 15 concentrations and positive controls or DMSO only was transferred to the assay plates by a Pintool station (Wako, San Diego, CA). The assay plates were incubated at 37C and 5% CO2 for 22hr. After 21hr incubation at 37C, 1uL/well CellTiter-Fluor reagent (Promega Corporation, Madison, WI) was added to each well using FRD and after 1hr incubation at 37C and 5% CO2, the fluorescence signal was measured on ViewLux plate reader (PerkinElmer, Shelton, CT).
On the % scale 0 is the no-effect control and ±100 the full control effect; potency means the concentration at half of the fitted maximal effect.

Row | Compound | Potency | activity change, negative = cytotoxicity
1 | CN(C)CCCN1c2ccccc2CCc2ccc(Cl)cc21 | 68.6 µM (active) | 
2 | CC(C)NCCCC1(C(N)=O)c2ccccc2-c2ccccc21 |  | -10.6% [at 42.5 µM]
3 | NCCCNCCSP(=O)(O)O |  | -0.352% [at 8.39 µM]
4 | C=C(C)CS(=O)(=O)O |  | 0.706%
5 | Cc1cccc(C)c1NC(=O)C(C)N (stereo not given) |  | 2.56% [at 42.5 µM]
6 | C1OCOCO1 |  | -1.41%
7 | C=C1CC[C@H]2C[C@@H]1C2(C)C |  | 0.549%
8 | CC(=O)OC/C=C(\C)CC/C=C(\C)CCC=C(C)C | inactive | 
9 | O=C[C@H](O)[C@@H](O)[C@H](O)[C@H](O)CO |  | 1.91%
10 | CN(C)CCCNCCCN(C)C |  | -4.83%
11 | C[C@@H]1CCN(C(=O)[C@H](CCCN=C(N)N)NS(=O)(=O)c2cccc3c2NC[C@H](C)C3)[C@@H](C(=O)O)C1 |  | 5.47% [at 42.5 µM]
12 | NS(=O)(=O)c1cc2c(cc1Cl)NC(C1CC3C=CC1C3)NS2(=O)=O (stereo not given) |  | 6.01% [at 42.5 µM]
13 | CC(C)(C)c1nnc(NS(=O)(=O)c2ccccc2)s1 |  | -0.715% [at 42.5 µM]
14 | CCCN1CCCC[C@H]1C(=O)Nc1c(C)cccc1C |  | -1.08% [at 42.5 µM]
15 | CCC(C)C1CCCCC1=O (stereo not given) |  | 0.392%
16 | CC(=O)CC(C)(C)C1CCCCC1 |  | 0.902%
17 | CN1CC(=O)NC1=N |  | 3.33% [at 42.5 µM]
18 | CCO[Si](CCC1CCC2OC2C1)(OCC)OCC (stereo not given) |  | 1.47%
19 | CC(=O)OCC(CCn1cnc2cnc(N)nc21)COC(C)=O |  | 6.33% [at 42.5 µM]
20 | CCOC(C)(C)C |  | 0.243%

Row | Compound | Potency | activity change, negative = cytotoxicity
21 | CC(C)(O)C#CC(C)(C)O |  | 5.6%
22 | Cc1c(O)cccc1O |  | 1.6%
23 | O=C(O)CCCc1ccccc1 |  | 5.81% [at 42.5 µM]
24 | Cc1cccn2c(=O)c(-c3nnn[nH]3)cnc12 |  | 5.01% [at 19 µM]
25 | COc1ccc2c(c1)CCCC2=O |  | 0.763% [at 42.5 µM]
26 | Cc1nc2c([nH]1)c(=O)n(C)c(=O)n2Cc1ccco1 |  | 0.621% [at 42.5 µM]
27 | CCOC(=O)C(=O)OCC |  | -2.39%
28 | C=CCCCCCCCCC=O |  | 2.03%
29 | FC(F)OC(Cl)C(F)(F)F (stereo not given) |  | 4.73%
30 | CO/N=C(/C(=O)N[C@@H]1C(=O)N2C(C(=O)OCOC(=O)C(C)(C)C)=C(C)CS[C@H]12)c1csc(N)n1 |  | 2.84% [at 42.5 µM]
31 | Nc1ccc(S(=O)(=O)Nc2ccnn2-c2ccccc2)cc1 |  | 1.05% [at 19 µM]
32 | c1cnc(N2CCN(Cc3ccc4c(c3)OCO4)CC2)nc1 |  | 0.108% [at 42.5 µM]
33 | CC(=O)OCC(=O)[C@@]1(O)CCC2C3CCC4=CC(=O)CC[C@]4(C)C3[C@@H](O)C[C@@]21C (stereo not given in full) |  | 3.01% [at 42.5 µM]
34 | CCN1CCC[C@H]1CNC(=O)c1c(O)c(Cl)cc(Cl)c1OC |  | 0.417% [at 42.5 µM]
35 | Nc1nc2c(ncn2COC(CO)CO)c(=O)[nH]1 |  | 0.772% [at 42.5 µM]
36 | CCOC(=O)c1cccc(N)c1 |  | -2.02% [at 42.5 µM]
37 | CCC=O |  | 1.39%
38 | CC(C(=O)O)c1ccc(CC2CCCC2=O)cc1 (stereo not given) |  | -0.656% [at 42.5 µM]
39 | ClC(Cl)(Br)Br |  | 3.27%
40 | Nc1c2c(nc3ccccc13)CCCC2O (stereo not given) |  | -5.24% [at 42.5 µM]
